These results are taken from PubChem BioAssay.

A short description of experiment [1]: blockers of polyQ-driven CASP3 activation – cell-based (AID 1583). Particulars: polyglutamine-induced caspase-3 activation, cell assay; stronger effect = higher value;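 tested at 10 µM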.
Experiment [2] can be described thus: yeast 75Q aggregation reduction – 75Q-TubU reporter (AID 1593). As to conditions: Yeast 75Q polyglutamine aggregation reporter.
Experiment [3] can be described thus: restoration of touch response, mutant HTT neurons – whole organism, C. elegans mechanosensory neurons, N-terminal huntingtin (AID 1599). Particulars: C. elegans polyQ-huntingtin mechanosensory neurons, stronger effect = higher value.
Experiment [4] is described as follows: blockers of cytochrome c efflux from mitochondria – biochemical, purified mitochondria (AID 1603).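 Also: mouse liver mitochondria challenged with calcium chloride; signal normalized to the plate average as 100%.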 As to conditions: stronger effect = lower value.
Experiment [5] can be described thus: polyglutamine aggregate formation blockers (AID 1604). Particulars: polyglutamine-induced protein aggregation inhibition assay; stronger effect = higher value; tested at 2.5 µM.
The nature of experiment [6]: glutamate transport activators, MN-1 cells, MN-1 cell line (AID 1612).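 Also: tested at 1 µM final; 0% = mean of DMSO vehicle wells on each plate; positive means more glutamate uptake than control and negative means less.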 Particulars: MN-1 motor neuron cells, stronger effect = higher value.
A short description of experiment [7]: GFP-Q80 aggregate reduction, neuronal-like cells, cell-based, NGF-treated PC12, GFPQ80 (AID 1614).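 Also: lower means fewer inclusions and 0 means no inclusions at all.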 Particulars: PC12 NGF-treated GFP-polyQ80 inclusion reduction.
Experiment [8] can be described thus: 75Q-TubH aggregate inhibition, S. cerevisiae, yeast (AID 1616). Particulars: S. cerevisiae 75Q-TubH polyglutamine aggregation suppression; stronger effect = higher value.
Experiment [9] in a line: P. berghei load reduction in hepatocytes – cell-based, HepG2, luciferase luminescence, HepG2 viability, primary screen (AID 624349).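 Also: 100% = mean of DMSO negative control wells on the same plate.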 Particulars: P. berghei liver stage in HepG2, luciferase luminescence, concentration not given here; parasite load remaining: stronger effect = lower value; viability: measured here: HepG2 viability without parasites.
A short description of experiment [10]: EMT-state selective cytotoxicity in co-culture – imaging, PC-3E GFP, TEM4-18 mCherry, primary screen (AID 1345086;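 active = compounds killing one labelled cell type while sparing the other, by normalised counts and ratio limits, not self-fluorescent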;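 as to all read-outs here: cells exposed to compound for 72 h before imaging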;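 as to red/green cell ratio (normalised): normalised mesenchymal count divided by normalised epithelial count so high means epithelial killing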). Particulars: PC-3E GFP / TEM4-18 mCherry co-culture, imaging cell counts, at 1 µM; for red/green cell ratio (normalised): actives lie on both sides, counts scaled to control wells, 1 = unselective.
A short description of experiment [11]: viability loss with induced miR-34 in A549 – imaging, A549 dox-inducible miR-34, nuclei and caspase counts, primary screen (AID 1347080;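 active = compounds whose cell count with miR-34 switched on is under 0.7 times the count with it off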). Particulars: A549 miR-34 inducible, Hoechst nuclei count, 48 h.
Experiment [12] has as its target Mitogen-activated protein kinase 7 (Homo sapiens) (UniProt Q13164). Put plainly: Gal4-ERK5 driven luciferase induction – cell-based, HTS, primary screen (AID 1508626;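 active = luciferase signal above three times the same-plate solvent-only control wells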;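 also: luciferase driven by Gal4-ERK5 fusion binding five Gal4 sites before minimal TATA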). As to conditions: HeLa Gal4-ERK5 transactivation, 18 h, at 5 µM, stronger effect = higher value.
Experiment [13] concerns the target NAD(+) hydrolase SARM1 (Homo sapiens) (UniProt Q6SZW1). The experiment can be described thus: blocking NAD cleavage by SARM1 SAM-TIR – cell lysate, NAD-Glo luminescence (AID 1508614;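 active = compound whose remaining NAD level is above about 45 nM, limit read from the data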;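 also: higher remaining NAD means stronger inhibition of SARM1 NADase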). As to conditions: SAM-TIR HEK293T lysate NADase, at 1 µM, stronger effect = higher value.
The mark [14] stands for this setting: measured here: epithelial PC-3E GFP cell survival.
The mark [15] stands for this setting: measured here: mesenchymal TEM4-18 mCherry cell survival.
Setting [16] is: stronger effect = lower value, cell number ratio, induced over uninduced.
Where [17] appears, read: measured here: relative caspase fold change +Dox/-Dox.
The mark [18] stands for this setting: measured here: total cells with miR-34 induction, stronger effect = lower value.
Setting [19] is: measured here: total cells without miR-34 induction.

“And” between values parts separate entries of the source, which are not always exact repeats. Equal entries are not always repeated. For some of these results: Measured potencies and affinities stand elsewhere. The source made the active and inactive calls. Rule as the data show it, unless noted: active = parasite load remaining mostly below about 12% (no sharp cut-off); inactive = mostly above about 10%.

Mitogen-activated protein kinase 7 (Homo sapiens), sequence (Q13164 whole entry, looked up, the tested form may be a part): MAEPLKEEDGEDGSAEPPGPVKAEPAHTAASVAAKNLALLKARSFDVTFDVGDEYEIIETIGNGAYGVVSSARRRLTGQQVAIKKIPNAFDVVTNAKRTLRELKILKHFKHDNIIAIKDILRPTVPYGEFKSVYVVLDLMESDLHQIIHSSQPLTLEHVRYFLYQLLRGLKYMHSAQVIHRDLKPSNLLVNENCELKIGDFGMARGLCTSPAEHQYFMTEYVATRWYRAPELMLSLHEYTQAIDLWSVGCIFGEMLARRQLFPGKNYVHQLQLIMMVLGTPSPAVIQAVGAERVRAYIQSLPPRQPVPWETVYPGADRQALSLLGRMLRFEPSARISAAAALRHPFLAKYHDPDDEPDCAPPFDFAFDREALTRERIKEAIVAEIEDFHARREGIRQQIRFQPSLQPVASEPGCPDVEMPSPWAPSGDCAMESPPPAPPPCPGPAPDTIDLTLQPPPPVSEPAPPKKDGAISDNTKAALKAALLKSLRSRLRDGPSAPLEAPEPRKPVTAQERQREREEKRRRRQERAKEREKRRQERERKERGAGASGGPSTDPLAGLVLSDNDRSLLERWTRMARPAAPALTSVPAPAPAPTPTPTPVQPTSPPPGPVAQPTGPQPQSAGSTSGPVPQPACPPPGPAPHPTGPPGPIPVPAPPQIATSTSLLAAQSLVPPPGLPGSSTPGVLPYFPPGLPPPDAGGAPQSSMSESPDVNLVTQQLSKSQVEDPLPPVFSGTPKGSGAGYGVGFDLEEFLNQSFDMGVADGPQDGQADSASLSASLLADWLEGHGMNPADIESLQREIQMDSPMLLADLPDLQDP
NAD(+) hydrolase SARM1 (Homo sapiens), sequence (Q6SZW1 whole entry, looked up): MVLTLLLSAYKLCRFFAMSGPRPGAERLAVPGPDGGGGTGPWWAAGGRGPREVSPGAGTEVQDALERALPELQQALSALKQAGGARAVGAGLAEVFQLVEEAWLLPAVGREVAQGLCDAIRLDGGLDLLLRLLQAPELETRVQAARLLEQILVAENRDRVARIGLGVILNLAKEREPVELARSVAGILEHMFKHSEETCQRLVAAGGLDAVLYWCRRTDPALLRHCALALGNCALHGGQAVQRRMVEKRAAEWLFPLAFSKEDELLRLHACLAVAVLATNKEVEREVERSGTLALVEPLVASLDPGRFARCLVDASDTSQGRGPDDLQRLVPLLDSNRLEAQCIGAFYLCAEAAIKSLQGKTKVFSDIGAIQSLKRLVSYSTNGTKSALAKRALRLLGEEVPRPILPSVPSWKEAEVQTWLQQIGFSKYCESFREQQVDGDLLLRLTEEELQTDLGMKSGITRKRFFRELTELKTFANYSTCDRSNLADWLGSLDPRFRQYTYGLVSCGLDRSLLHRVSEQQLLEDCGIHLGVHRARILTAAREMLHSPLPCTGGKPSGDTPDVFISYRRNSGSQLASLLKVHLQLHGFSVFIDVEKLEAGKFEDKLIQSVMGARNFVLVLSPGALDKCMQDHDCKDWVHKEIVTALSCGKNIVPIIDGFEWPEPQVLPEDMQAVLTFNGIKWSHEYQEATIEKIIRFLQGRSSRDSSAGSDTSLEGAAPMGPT

A word on the inhibition: it is the drop in the measured response relative to a control, in per cent. A word on the viability: it is the share of living cells, or the viability signal relative to a control. Consider `C[C@@H]1CC2C3C[C@H](F)C4=CC(=O)C=C[C@]4(C)[C@@]3(F)[C@@H](O)C[C@]2(C)[C@@]1(O)C(=O)COC(=O)C(C)(C)C` (stereo partly drawn), for which, in experiment [1], the inhibition is -23.2%. In experiment [2], the score came to 1.34. In [3], the rescue above control was 16. Also, the cytochrome c release ratio in experiment [4] turned out to be 0.82. This molecule also registered an inhibition of aggregation in experiment [5] of 39.8%. In experiment [6], the glutamate uptake change came to 27.8%. In experiment [7], the inclusion score worked out at 2. The aggregation suppression score in experiment [8] is 1.12. Moreover, the parasite load remaining in experiment [9] was 119% (inactive) and 74% (inactive). The viability in [9] is 76.5% and 90.1%. In addition, the red/green cell ratio (normalised) in experiment [10] is 1.34 (inactive). In addition, the normalised cell number was determined as 1 in experiment [10] (setting [14]) and 1.35 in experiment [10] (setting [15]). In addition, the fold change in experiment [11] (setting [16]) was 0.838 (inactive); in [11] (setting [17]) it was 1.19. In addition, the cell count in experiment [11] (setting [18]) worked out at 6940; in experiment [11] (setting [19]), 8290. Further, in experiment [12], the luciferase signal was 20 AU (inactive).
For the molecule `CO/N=C(/C(=O)N[C@@H]1C(=O)N2C(C(=O)O)=C(COC(C)=O)CS[C@H]12)c1csc(N)n1`, the inhibition in [1] is 6.49%. The molecule also had a score in [2] of 1.38. Further, the rescue above control in experiment [3] is 2.83. Moreover, in experiment [4], the cytochrome c release ratio turned out to be 1.43. Also, the inhibition of aggregation in [5] is 86.2%. The glutamate uptake change in [6] was -17.6%. Besides, the inclusion score in experiment [7] came out at 2. In experiment [8], this molecule showed an aggregation suppression score of 1.39. In [9], the parasite load remaining was 84.7% (inactive) and 61.2% (inactive). Moreover, the viability in experiment [9] is 73.5% and 100%. In addition, the red/green cell ratio (normalised) in experiment [10] was 1.18 (inactive). The results for the normalised cell number in experiment [10] (setting [14]) and in experiment [10] (setting [15]) were 1.15 and 1.35, respectively. The fold change is 0.913 (inactive) in experiment [11] (setting [16]) and 1.26 in experiment [11] (setting [17]). In addition, the cell count amounted to 11200 in [11] (setting [18]) and 12300 in [11] (setting [19]).
Regarding `Cc1c(C)c2c(c(C)c1O)CCC(C)(CCCC(C)CCCC(C)CCCC(C)C)O2` (stereo not drawn), the inhibition in experiment [1] worked out at 25.1%. Besides, the score in experiment [2] is -0.94. Moreover, the rescue above control in experiment [3] was -0.91. Also, the cytochrome c release ratio in experiment [4] came to 1.24. The molecule also returned an inhibition of aggregation in experiment [5] of 78.9%. Further, the glutamate uptake change in experiment [6] was -4.89%. The molecule further had an inclusion score in [7] of 2. The aggregation suppression score in experiment [8] is 0.219. In experiment [9], the parasite load remaining was 67.5% (inactive). Moreover, the viability in experiment [9] was 90.7%. Besides, the red/green cell ratio (normalised) in experiment [10] was 1.01 (inactive). Further, the values for the normalised cell number in experiment [10] (setting [14]) and in experiment [10] (setting [15]) were 0.82 and 0.83, respectively. The results for the fold change in experiment [11] (setting [16]) and in experiment [11] (setting [17]) were 0.899 (inactive) and 1.09, respectively. Further, the cell count worked out at 10700 in [11] (setting [18]) and 11900 in experiment [11] (setting [19]). The luciferase signal in experiment [12] was 44 AU (inactive).
Regarding `COc1ccc(C[C@H](N)C(=O)N[C@@H]2[C@@H](CO)OC(n3cnc4c(N(C)C)ncnc43)[C@@H]2O)cc1` (stereo partly drawn), the inhibition in experiment [1] is 52.2%. The score in experiment [2] was 1.68. In experiment [3], the rescue above control is -10.3. The cytochrome c release ratio in experiment [4] is 1.17. In experiment [5], this molecule showed an inhibition of aggregation of 54%. In experiment [6], the glutamate uptake change was determined as 15.3%. In [8], this molecule yielded an aggregation suppression score of 1.32. Further, in experiment [9], the parasite load remaining is 54.7% (inactive) and 3.3% (inactive). In addition, in experiment [9], the viability is 40.9% and 70.7%. For the same molecule, the red/green cell ratio (normalised) in experiment [10] is 1 (inactive). In addition, the normalised cell number in experiment [10] (setting [14]) and in experiment [10] (setting [15]) was 0.94 each time. Also, the fold change in experiment [11] (setting [16]) was 1.05 (inactive); in [11] (setting [17]) it was 1.45. Besides, the cell count was 385 in experiment [11] (setting [18]) and 366 in [11] (setting [19]).
With `CC(=O)NS(=O)(=O)c1ccc(NC(=O)c2ccccc2C(=O)O)cc1`, in experiment [10], the red/green cell ratio (normalised) was 0.81 (inactive). Besides, the normalised cell number in experiment [10] (setting [14]) amounted to 1.22; in experiment [10] (setting [15]), 0.99. The fold change was 0.886 (inactive) in experiment [11] (setting [16]) and 0.953 in experiment [11] (setting [17]). Also, the cell count in experiment [11] (setting [18]) worked out at 8920; in experiment [11] (setting [19]) it was 10100. Besides, the remaining NAD in experiment [13] is 10 nM (inactive). Besides, in experiment [12], the luciferase signal was 100 AU (inactive).
In the case of `Nc1ccc(S(=O)(=O)[O-])cc1.Nc1ccc(S(=O)(=O)[O-])cc1.[Zn+2]`, the parasite load remaining in experiment [9] was 34.7% (inactive). In experiment [9], this molecule showed a viability of 93.6%. For the same molecule, in experiment [10], the red/green cell ratio (normalised) is 0.95 (inactive). Also, the values for the normalised cell number in experiment [10] (setting [14]) and in experiment [10] (setting [15]) were 1.26 and 1.2, respectively. In addition, the fold change in [11] (setting [16]) is 0.91 (inactive); in experiment [11] (setting [17]), 2.98. Also, the cell count in experiment [11] (setting [18]) stood at 11500; in [11] (setting [19]), 12600. The luciferase signal in experiment [12] is 56 AU (inactive).
